A short description of the assay: qHTS profiling of inhibitors of Plasmodium falciparum (HB3) proliferation (acoustic dispense). Conditions: P. falciparum HB3 in erythrocytes, SYBR Green, 72 h; at 49.8 µM (top of the series) unless noted. An excerpt:
Plasmodium falciparum is a virulent malarial parasite that kills 1-2 million people worldwide each year. Transmitted by mosquitoes, the sporozoite form of the parasite enters the blood stream to infect hepatocytes, where they become merozoites that infect red blood cells (erythrocytes). Within erythrocytes, merozoites begin a […] cycle of growth and division, after which the parasite is released to infect new red blood cells. Gametocytes, which form within erythrocytes as well, circulate in the bloodstream and are ingested by the mosquito, thereby completing the life cycle. To profile malarial isolates for differential chemical responses and to identify inhibitors of malarial growth, an assay that measures P. falciparum growth and replication within erythrocytes was employed. This assay uses a DNA binding fluorescent dye (SYBR Green) to detect parasite DNA following cell lysis. Because mature erythrocytes lack DNA, only Plasmodium-derived DNA is detected.
The SYBR Green viability assay was adapted from a method described previously (Plouffe et al., 2008). For screening 3 ul culture medium was dispensed into 1536 well black clear bottom plates (Aurora Biotechnologies) using a Multidrop Combi (Thermo Fisher Scientific Inc.), 23 nL of compounds in DMSO were added by an acoustic dispenser (EDC Biosystems), and 5 ul of erythrocytes infected with P. falciparum (0.3% parasitemia, 2.5% hematocrit final concentration) were added. The plates were incubated at 37 C in a humidified incubator in 5% CO2 for 72 h, and 2 ul lysis buffer (20 mM Tris HCl, 10 mM EDTA, 0.16% saponin, 1.6% triton X, 10X SYBR Green I supplied as 10,000X […] by Invitrogen) was added to each well. The plates were mixed for 25 sec with gentle shaking and incubated overnight at room temperature in the dark. The following morning, fluorescence intensity at 485(14) nm excitation and 535(25) nm emission wavelengths was measured on an EnVision (Perkin Elmer) plate reader. Plate reads were normalized relative to the control inhibitor (0.29 uM artemisinin) and vehicle (DMSO) wells present on each plate and then corrected by an algorithm using vehicle-only control plates at the beginning and end of the compound plate stack.
A general note: In qHTS, concentration-response curves come from the screen itself.
`O=C(Nc1ccc([N+](=O)[O-])cc1Cl)c1cc(Cl)ccc1O`: the activity (normalised, proliferation) amounted to 99.3%.

With `CO[C@@H]1C(N(C)C(=O)c2ccccc2)C[C@H]2O[C@]1(C)n1c3ccccc3c3c4c(c5c6ccccc6n2c5c31)C(=O)NC4=O` (stereo not given in full), the activity (normalised, proliferation) was 17.3%.

In the case of `Cn1c(=O)n(-c2ccc(C(C)(C)C#N)cc2)c2c3cc(-c4cnc5ccccc5c4)ccc3ncc21`, the activity (normalised, proliferation) is 1.54%. Regarding `COc1ccc(-c2ccc3ncc4c(c3c2)n(-c2ccc(N3CCNCC3)c(C(F)(F)F)c2)c(=O)n4C)cn1`, the activity (normalised, proliferation) was found to be 5.42%. With `CC(C)[C@H](C(=O)Nc1ccc(C(=O)NO)cc1)c1ccccc1` the figure was -0.656%. Turning to `CN(C(=O)OC(C)(C)C)[C@@H](Cc1ccc(O[S+](=O)([O-])c2cccc3cnccc23)cc1)C(=O)N1CCN(C(=O)OCc2ccccc2)CC1`, the activity (normalised, proliferation) came to 2.29%. With `C[C@H]1c2cccc(O)c2C(O)=C2C(=O)[C@]3(O)C(O)=C(C(N)=O)C(=O)[C@@H](N(C)C)[C@@H]3[C@@H](O)[C@@H]21` the figure was 2.34%; with `COc1ncc(-c2ccc3nccc(-c4ccnnc4)c3c2)cc1NS(=O)(=O)c1ccc(F)cc1F`, -1.51%.

With `Cc1nc2cnc3ccc(C#Cc4cccnc4)cc3c2n1-c1ccc(C(C)(C)C#N)cc1`, the activity (normalised, proliferation) was determined as 1.13%. With `CO[C@H]1C=CO[C@@]2(C)Oc3c(C)c(O)c4c(O)c(c(C=NN5CCN(C)CC5)c(O)c4c3C2=O)NC(=O)C(C)=CC=C[C@H](C)[C@H](O)[C@@H](C)[C@@H](O)[C@@H](C)[C@H](OC(C)=O)[C@H]1C` the figure was -0.914% [at 16.5 µM].

Take `COc1cc(NCc2ccc3nc(N)nc(N)c3c2C)cc(OC)c1OC`: the activity (normalised, proliferation) is -2.34%. With `C=CCn1c(=O)c2cnc(Nc3ccc(N4CCN(C)CC4)cc3)nc2n1-c1cccc(C(C)(C)O)n1` the figure was -0.406%; with `CCn1nnc2c(N3CCOCC3)nc(-c3ccc(NC(=O)Nc4ccc(C(=O)N5CCN(C)CC5)cc4)cc3)nc21`, 4.68%; with `CCOC(=O)[C@H](CCc1ccccc1)N[C@H]1CS[C@H](c2cccs2)CN(CC(=O)O)C1=O`, 67.9%.

Turning to `Cn1cc(C2=C(c3c4n(c5ccccc35)CCC(CN)C4)C(=O)NC2=O)c2ccccc21` (stereo not given), the activity (normalised, proliferation) is -0.862%. With `CCCCN(CCCC)CC(O)c1cc(Cl)cc2c1-c1ccc(Cl)cc1C2=Cc1ccc(Cl)cc1` (stereo not given), the activity (normalised, proliferation) was -1.5%. On to `CC(=O)Nc1nc(C)c(-c2ccc(Cl)c(S(=O)(=O)NCCO)c2)s1`, for which the activity (normalised, proliferation) was -1.46%. The figure for `CO[C@H]1C=CC=C(C)C(=O)NC2=CC(=O)C(NCCN(C)C)=C(C[C@@H](C)C[C@H](OC)[C@@H](O)[C@@H](C)C=C(C)[C@@H]1OC(N)=O)C2=O` is -0.262%; for `CN[C@@H]1C[C@H]2O[C@@](C)([C@H]1OC)n1c3ccccc3c3c4c(c5c6ccccc6n2c5c31)C(=O)N[C@H]4O` it is -0.206%; for `CCc1cc(Nc2nccc(-c3c(-c4ccc(OC)c(C(=O)Nc5c(F)cccc5F)c4)nc4ccccn34)n2)c(OC)cc1N1CCC(N2CCN(S(C)(=O)=O)CC2)CC1` it is 0.0178%. With `O=C1NC(=O)C(=Cc2ccc3nccc(-c4ccncc4)c3c2)S1` the figure was 0.554%; with `CC1(C)N=C(N)N=C(N)N1c1ccc(Cl)cc1`, -0.199%. The figure for `CCN(CC)Cc1cc(Nc2ccnc3cc(Cl)ccc23)ccc1O` is -0.453% [at 23.2 µM]; for `Cc1ccc([N+](=O)[O-])cc1S(=O)(=O)N(C)N=Cc1cnc2ccc(Br)cn12` it is 13.3%. On to `O[C@H](c1cc(C(F)(F)F)nc2c(C(F)(F)F)cccc12)[C@H]1CCCCN1`, for which the activity (normalised, proliferation) is 3.25% [at 23.2 µM]. The figure for `COC(=O)c1ccc2c(C(=Nc3ccc(N(C)C(=O)CN4CCN(C)CC4)cc3)c3ccccc3)c(O)[nH]c2c1` is 35.3%; for `Cn1c(=O)c(-c2c(Cl)cccc2Cl)cc2cnc(Nc3cccc(C(=O)O)c3)nc21` it is 16.3%; for `CCN(CC)CCNC(=O)c1c(C)[nH]c(C=C2C(=O)Nc3ccc(F)cc32)c1C` it is 0.208% [at 100 µM]. The figure for `COc1cc2c(Oc3ccc(NC(=O)C4(C(=O)Nc5ccc(F)cc5)CC4)cc3F)ccnc2cc1OCCCN1CCOCC1` is 17.9%. For the compound `FC(F)c1nc2ccccc2n1-c1nc(N2CCOCC2)nc(N2CCOCC2)n1`, the activity (normalised, proliferation) came to 25.3%. In the case of `CCN(CC)CCCC(C)Nc1ccnc2cc(Cl)ccc12` (stereo not given), the activity (normalised, proliferation) is -0.388%. The figure for `Cc1cn(-c2cc(NC(=O)c3ccc(C)c(Nc4nccc(-c5cccnc5)n4)c3)cc(C(F)(F)F)c2)cn1` is 1.32%. With `CSc1cccc(Nc2ncc3cc(-c4c(Cl)cccc4Cl)c(=O)n(C)c3n2)c1` the figure was 3%; with `CC[C@H]1CN2CCc3cc(OC)c(OC)cc3[C@H]2C[C@@H]1C[C@@H]1NCCc2cc(OC)c(OC)cc21`, -0.337%. With `NC(=NCCCCCCN=C(N)N=C(N)Nc1ccc(Cl)cc1)N=C(N)Nc1ccc(Cl)cc1` the figure was 8.37%; with `CC[C@@]1([C@@H]2O[C@@H]([C@H]3O[C@@](O)(CO)[C@H](C)C[C@H]3C)C[C@H]2C)CC[C@H]([C@]2(C)CC[C@]3(C[C@H](O)[C@@H](C)[C@@H]([C@@H](C)[C@@H](OC)[C@H](C)C(=O)O)O3)O2)O1`, 1.41% [at 23.2 µM]; with `CO[C@H]1O[C@@H]2O[C@@]3(C)CC[C@@H]4[C@@H](C)CC[C@@H]([C@H]1C)[C@@]24OO3`, -0.929%. `CCC(=O)N1CCN(c2ccc(-n3c(=O)ccc4cnc5ccc(-c6cnc7ccccc7c6)cc5c43)cc2C(F)(F)F)CC1`: the activity (normalised, proliferation) was determined as 0.244%.

For `Cc1nc2c(C#N)cccc2n1-c1ccc(C(=O)NC2CC2)s1`, the activity (normalised, proliferation) stood at 1.48%. In the case of `CC(C)Oc1cc(Nc2nc(N[C@@H](C)c3ccc(F)cn3)ncc2Cl)[nH]n1`, the activity (normalised, proliferation) is 2.89%.

The record behind these values is PubChem BioAssay AID743366 (National Center for Advancing Translational Sciences (NCATS), 2014).
